# Measurements reported in publication PMC7862700, “An all-to-all approach to the identification of sequence-specific readers for epigenetic DNA modifications on cytosine”.
# Columns and labels:
# Assay in all cases: DAPPL (digital affinity profiling via proximity ligation, sequencing); 10 mM Tris-HCl pH 7.5, 50 mM NaCl, 1 mM DTT, 4% glycerol, room temperature, 30 min; GST-TFs on glutathione beads, 16-mer random dsDNA library, 0.1% formaldehyde crosslink after washing; high values mean tight binding
# [1] = biological target: T1, FLI1 (Homo sapiens, UniProt Q01543 1-452); details: protein: recombinant; tags: N-terminal GST; dsDNA, one strand shown
# T1 sequence: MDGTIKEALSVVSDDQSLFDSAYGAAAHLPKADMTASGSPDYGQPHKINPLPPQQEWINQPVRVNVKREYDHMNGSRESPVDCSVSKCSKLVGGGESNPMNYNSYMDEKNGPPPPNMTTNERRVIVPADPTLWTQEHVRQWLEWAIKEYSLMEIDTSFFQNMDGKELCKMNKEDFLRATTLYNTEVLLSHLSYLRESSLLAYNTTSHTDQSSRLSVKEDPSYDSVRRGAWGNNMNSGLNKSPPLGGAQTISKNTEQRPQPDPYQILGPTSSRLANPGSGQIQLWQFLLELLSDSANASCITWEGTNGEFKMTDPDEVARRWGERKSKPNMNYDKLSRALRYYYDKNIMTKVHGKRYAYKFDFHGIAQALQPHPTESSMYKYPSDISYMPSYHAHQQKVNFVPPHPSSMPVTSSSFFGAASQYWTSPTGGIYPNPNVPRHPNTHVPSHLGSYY
# In short: (§1)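 Sequencing on an Illumina NextSeq500 followed washing, crosslinking with 0.1% formaldehyde, proximity ligation (BsaI/T4 ligase, 1 h, 37 °C) and PCR amplification of pools that had been incubated for 30 min at room temperature with 200 nmole of a random double-stranded 16-mer DNA library in Tris/NaCl/DTT/glycerol buffer. Each pool held DNA-barcoded human transcription factors, expressed in yeast as GST fusions and captured on glutathione beads, plus a tag-only sample. Binding signal is a hexamer's read frequency for a factor divided by its frequency in the tag-only sample.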
# [2] = biological target: T2, ELK1 (Homo sapiens, UniProt P19419 1-428); details: protein: recombinant; tags: N-terminal GST; dsDNA, one strand shown
# T2 sequence: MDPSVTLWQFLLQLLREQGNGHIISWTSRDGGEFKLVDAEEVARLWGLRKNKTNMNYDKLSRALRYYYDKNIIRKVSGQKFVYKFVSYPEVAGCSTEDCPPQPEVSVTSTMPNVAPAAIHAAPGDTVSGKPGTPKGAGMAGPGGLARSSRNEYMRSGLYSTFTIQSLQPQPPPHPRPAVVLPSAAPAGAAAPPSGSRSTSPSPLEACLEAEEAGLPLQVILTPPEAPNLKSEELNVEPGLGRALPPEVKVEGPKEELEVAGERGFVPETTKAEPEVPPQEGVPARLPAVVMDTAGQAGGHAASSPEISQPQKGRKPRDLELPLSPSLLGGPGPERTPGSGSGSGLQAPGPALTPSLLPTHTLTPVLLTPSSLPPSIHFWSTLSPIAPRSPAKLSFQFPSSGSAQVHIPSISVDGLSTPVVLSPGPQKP
# In short: as §1
# [3] = biological target: T3, GABPA (Homo sapiens, UniProt Q06546 1-454); details: protein: recombinant; tags: N-terminal GST; dsDNA, one strand shown
# T3 sequence: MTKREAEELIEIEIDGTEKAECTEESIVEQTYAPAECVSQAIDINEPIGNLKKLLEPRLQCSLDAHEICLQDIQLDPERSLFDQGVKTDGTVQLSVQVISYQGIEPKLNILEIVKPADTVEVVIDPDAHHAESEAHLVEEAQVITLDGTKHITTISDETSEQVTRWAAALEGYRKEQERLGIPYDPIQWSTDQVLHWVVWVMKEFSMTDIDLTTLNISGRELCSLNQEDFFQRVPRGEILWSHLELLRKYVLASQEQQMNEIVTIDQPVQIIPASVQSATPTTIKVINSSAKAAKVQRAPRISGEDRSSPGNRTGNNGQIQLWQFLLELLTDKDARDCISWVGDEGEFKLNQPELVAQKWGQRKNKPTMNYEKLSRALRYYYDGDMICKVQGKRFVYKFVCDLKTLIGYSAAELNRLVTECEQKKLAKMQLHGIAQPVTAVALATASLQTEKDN
# In short: as §1
# [4] = biological target: T4, ERG (Homo sapiens, UniProt P11308 1-479); details: protein: recombinant; tags: N-terminal GST; dsDNA, one strand shown
# T4 sequence: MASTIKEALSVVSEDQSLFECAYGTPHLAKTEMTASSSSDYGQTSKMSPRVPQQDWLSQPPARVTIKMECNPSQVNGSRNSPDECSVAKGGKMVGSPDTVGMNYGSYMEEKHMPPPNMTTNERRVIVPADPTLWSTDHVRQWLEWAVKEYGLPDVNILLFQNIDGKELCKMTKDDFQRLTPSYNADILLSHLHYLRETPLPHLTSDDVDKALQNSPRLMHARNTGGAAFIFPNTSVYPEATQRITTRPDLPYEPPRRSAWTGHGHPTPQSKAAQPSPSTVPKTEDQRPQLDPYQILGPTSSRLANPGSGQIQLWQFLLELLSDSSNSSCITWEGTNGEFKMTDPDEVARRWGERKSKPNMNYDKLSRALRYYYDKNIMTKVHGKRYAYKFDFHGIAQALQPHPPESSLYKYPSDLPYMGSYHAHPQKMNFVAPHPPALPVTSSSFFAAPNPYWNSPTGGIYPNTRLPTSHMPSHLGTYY
# In short: as §1
# [5] = biological target: ELF1 (Homo sapiens, UniProt P32519 1-619); details: protein: recombinant; tags: N-terminal GST; dsDNA, one strand shown
# Sequence of ELF1 (P32519 whole entry): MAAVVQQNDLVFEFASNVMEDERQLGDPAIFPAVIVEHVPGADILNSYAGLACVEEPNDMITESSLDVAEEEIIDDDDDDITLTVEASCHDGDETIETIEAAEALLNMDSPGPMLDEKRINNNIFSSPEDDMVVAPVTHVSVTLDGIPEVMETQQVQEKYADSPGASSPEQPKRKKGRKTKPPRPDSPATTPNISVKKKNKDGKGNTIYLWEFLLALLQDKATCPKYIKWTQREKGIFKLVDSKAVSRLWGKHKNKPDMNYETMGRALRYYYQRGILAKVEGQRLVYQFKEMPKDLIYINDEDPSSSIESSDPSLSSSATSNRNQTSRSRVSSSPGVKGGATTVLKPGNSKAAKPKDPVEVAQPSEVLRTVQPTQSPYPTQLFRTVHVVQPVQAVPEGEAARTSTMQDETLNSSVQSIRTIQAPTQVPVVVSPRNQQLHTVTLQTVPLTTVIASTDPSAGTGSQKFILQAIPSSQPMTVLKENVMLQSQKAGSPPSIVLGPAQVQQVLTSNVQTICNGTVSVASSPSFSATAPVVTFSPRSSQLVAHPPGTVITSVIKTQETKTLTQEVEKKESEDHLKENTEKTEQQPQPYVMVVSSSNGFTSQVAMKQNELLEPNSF
# In short: as §1
# [6] = biological target: T5, EHF (Homo sapiens, UniProt Q9NZC4 1-300); details: protein: recombinant; tags: N-terminal GST; dsDNA, one strand shown
# T5 sequence: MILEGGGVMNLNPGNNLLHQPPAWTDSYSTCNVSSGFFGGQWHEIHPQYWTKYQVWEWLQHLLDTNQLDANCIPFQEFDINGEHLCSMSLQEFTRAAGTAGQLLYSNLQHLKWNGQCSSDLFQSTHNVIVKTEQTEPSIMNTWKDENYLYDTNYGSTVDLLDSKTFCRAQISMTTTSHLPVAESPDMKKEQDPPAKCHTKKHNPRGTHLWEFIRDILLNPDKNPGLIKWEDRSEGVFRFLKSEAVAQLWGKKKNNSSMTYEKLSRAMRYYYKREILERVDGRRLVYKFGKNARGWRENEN
# In short: as §1
# [7] = biological target: SPI1 (Homo sapiens, UniProt P17947 1-270); details: protein: recombinant; tags: N-terminal GST; dsDNA, one strand shown
# In short: as §1
# [8] = biological target: SPIB (Homo sapiens, UniProt Q01892 1-262); details: protein: recombinant; tags: N-terminal GST; dsDNA, one strand shown
# Sequence of SPIB (Q01892 whole entry): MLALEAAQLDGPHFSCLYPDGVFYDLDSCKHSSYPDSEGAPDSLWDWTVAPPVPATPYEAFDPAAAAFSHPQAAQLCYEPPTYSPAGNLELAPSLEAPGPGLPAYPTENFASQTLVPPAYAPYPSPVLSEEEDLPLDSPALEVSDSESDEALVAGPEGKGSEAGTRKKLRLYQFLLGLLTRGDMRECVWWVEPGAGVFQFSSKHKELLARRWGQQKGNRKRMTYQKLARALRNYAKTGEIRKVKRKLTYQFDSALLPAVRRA
# In short: as §1
# [9] = biological target: T6, ELK3 (Homo sapiens, UniProt P41970 1-407); details: protein: recombinant; tags: N-terminal GST; dsDNA, one strand shown
# T6 sequence: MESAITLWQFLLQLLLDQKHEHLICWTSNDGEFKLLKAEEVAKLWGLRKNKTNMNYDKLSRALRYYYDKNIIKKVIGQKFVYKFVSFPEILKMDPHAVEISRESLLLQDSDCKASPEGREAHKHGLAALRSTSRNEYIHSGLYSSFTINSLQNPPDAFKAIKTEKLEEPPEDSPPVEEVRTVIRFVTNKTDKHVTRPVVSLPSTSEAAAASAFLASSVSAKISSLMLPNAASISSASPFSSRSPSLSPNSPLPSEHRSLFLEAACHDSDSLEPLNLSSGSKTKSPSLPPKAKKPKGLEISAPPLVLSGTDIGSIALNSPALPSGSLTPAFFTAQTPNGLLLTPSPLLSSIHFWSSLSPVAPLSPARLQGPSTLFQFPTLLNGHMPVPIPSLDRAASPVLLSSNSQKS
# In short: as §1
# [10] = biological target: T7, FEV (Homo sapiens, UniProt Q99581 1-238); details: protein: recombinant; tags: N-terminal GST; dsDNA, one strand shown
# T7 sequence: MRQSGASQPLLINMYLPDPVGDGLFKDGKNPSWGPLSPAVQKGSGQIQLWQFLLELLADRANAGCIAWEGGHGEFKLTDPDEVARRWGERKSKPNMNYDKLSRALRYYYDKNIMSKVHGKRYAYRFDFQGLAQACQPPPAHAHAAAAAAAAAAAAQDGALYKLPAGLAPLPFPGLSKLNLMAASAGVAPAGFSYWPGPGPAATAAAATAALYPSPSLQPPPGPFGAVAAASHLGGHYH
# In short: as §1
# [11] = biological target: ETV5 (Homo sapiens, UniProt P41161 1-510); details: protein: recombinant; tags: N-terminal GST; dsDNA, one strand shown
# Sequence of ETV5 (P41161 whole entry): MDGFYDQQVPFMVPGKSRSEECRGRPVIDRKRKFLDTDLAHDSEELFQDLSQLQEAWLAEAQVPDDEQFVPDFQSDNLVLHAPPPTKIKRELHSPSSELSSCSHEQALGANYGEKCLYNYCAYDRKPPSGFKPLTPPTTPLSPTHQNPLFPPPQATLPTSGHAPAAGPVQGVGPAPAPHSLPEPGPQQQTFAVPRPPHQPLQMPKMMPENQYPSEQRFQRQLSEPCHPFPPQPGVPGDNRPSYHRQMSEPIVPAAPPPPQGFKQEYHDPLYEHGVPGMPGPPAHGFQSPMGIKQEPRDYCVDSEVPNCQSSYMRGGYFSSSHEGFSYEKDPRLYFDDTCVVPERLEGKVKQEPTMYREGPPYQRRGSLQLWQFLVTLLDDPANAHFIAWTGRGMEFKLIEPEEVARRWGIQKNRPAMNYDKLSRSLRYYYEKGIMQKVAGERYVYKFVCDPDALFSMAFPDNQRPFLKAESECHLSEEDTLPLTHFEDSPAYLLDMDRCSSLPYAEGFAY
# In short: as §1
# [12] = biological target: HSF1 (Homo sapiens, UniProt Q00613 1-529); details: protein: recombinant; tags: N-terminal GST; chain copies: 3; dsDNA, one strand shown
# Sequence of HSF1 (Q00613 whole entry): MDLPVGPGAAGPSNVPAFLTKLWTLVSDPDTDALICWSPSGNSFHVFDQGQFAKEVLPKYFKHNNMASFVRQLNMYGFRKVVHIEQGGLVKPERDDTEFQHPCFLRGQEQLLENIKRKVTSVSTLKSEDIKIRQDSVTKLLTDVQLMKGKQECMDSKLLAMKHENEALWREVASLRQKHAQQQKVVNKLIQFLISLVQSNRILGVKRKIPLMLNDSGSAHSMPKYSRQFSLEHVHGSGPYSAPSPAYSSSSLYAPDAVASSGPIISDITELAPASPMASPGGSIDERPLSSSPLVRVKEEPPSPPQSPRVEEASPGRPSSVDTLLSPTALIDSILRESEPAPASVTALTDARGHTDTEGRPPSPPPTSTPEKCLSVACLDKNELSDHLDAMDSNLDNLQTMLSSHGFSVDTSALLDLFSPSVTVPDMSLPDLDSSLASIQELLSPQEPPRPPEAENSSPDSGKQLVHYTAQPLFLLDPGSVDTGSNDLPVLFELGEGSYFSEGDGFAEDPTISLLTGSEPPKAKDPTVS
# In short: as §1
# [13] = biological target: T8, SPIC (Homo sapiens, UniProt Q8N5J4 1-248); details: protein: recombinant; tags: N-terminal GST; dsDNA, one strand shown
# T8 sequence: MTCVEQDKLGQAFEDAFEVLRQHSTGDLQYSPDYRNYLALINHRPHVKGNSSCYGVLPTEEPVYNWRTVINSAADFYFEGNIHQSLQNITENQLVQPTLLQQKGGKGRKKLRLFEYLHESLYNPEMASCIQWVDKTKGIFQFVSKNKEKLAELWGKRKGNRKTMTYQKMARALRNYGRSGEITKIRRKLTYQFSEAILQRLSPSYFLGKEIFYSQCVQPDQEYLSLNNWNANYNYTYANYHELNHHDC
# In short: as §1
# [14] = biological target: ELF4 (Homo sapiens, UniProt Q99607 1-663); details: protein: recombinant; tags: N-terminal GST; dsDNA, one strand shown
# Sequence of ELF4 (Q99607 whole entry): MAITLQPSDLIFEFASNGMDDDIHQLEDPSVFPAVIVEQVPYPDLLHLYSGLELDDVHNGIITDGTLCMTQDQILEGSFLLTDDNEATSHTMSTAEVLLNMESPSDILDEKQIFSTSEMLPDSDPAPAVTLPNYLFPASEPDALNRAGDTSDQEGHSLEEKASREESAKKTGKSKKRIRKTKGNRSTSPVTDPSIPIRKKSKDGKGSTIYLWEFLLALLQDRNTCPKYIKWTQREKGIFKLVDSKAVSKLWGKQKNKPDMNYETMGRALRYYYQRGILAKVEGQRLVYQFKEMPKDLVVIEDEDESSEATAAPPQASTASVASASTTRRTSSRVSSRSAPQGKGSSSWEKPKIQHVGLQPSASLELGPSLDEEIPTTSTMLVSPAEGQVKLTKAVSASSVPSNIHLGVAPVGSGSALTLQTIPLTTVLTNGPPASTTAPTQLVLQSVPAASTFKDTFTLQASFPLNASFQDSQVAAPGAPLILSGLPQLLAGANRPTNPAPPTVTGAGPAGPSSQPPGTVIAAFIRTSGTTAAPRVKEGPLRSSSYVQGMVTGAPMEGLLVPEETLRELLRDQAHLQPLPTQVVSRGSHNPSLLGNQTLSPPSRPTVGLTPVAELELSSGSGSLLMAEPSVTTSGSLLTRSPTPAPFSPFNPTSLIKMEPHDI
# In short: as §1
# [15] = biological target: T9, ELK4 (Homo sapiens, UniProt P28324-2 1-405); details: protein: recombinant; tags: N-terminal GST; dsDNA, one strand shown
# T9 sequence: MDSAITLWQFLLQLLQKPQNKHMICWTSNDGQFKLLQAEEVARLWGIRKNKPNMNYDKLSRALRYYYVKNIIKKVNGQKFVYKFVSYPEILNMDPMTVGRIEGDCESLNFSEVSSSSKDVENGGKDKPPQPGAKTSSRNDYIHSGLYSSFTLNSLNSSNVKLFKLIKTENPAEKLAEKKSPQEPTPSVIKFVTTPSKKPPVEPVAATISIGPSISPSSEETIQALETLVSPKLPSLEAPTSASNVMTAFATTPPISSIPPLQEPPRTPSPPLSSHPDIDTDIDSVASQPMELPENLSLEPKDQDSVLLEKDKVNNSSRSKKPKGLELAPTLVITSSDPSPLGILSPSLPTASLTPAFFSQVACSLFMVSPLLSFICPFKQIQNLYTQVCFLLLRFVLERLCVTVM
# In short: as §1
# [16] = biological target: T10, ETV2 (Homo sapiens, UniProt O00321 1-342); details: protein: recombinant; tags: N-terminal GST; dsDNA, one strand shown
# T10 sequence: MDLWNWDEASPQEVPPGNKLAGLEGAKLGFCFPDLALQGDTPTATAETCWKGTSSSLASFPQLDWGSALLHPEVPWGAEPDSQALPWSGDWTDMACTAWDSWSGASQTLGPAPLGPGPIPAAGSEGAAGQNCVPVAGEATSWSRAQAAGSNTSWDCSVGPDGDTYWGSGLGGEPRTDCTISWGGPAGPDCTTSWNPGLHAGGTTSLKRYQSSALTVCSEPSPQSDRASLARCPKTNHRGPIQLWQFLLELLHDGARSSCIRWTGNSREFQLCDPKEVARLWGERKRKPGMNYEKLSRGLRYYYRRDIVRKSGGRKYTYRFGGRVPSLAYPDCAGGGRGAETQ
# In short: as §1
# [17] = biological target: T11, ELF3 (Homo sapiens, UniProt P78545 1-371); details: protein: recombinant; tags: N-terminal GST; dsDNA, one strand shown
# T11 sequence: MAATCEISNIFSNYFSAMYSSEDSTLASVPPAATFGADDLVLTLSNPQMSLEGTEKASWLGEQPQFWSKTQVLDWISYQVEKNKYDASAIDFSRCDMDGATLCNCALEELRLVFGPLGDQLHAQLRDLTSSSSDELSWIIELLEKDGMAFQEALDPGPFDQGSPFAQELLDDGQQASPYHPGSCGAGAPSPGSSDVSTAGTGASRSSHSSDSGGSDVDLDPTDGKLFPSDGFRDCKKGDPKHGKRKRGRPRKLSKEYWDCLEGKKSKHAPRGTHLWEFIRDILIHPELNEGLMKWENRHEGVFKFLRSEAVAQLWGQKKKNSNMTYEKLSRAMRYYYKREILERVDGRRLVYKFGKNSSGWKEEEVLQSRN
# In short: as §1
# [18] = biological target: CRX (Homo sapiens, UniProt O43186 1-299); details: protein: recombinant; tags: N-terminal GST; dsDNA, one strand shown
# Sequence of CRX (O43186 whole entry): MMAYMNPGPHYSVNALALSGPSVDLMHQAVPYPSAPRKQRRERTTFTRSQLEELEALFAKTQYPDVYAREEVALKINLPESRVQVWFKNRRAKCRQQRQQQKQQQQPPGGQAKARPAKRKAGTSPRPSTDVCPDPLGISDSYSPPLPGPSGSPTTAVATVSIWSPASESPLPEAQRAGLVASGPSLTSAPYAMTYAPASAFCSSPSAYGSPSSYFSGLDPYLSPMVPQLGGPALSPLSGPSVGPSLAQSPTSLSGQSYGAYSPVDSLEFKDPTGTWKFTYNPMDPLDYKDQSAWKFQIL
# In short: as §1
# [19] = biological target: ETV1 (Homo sapiens, UniProt P50549 1-477); details: protein: recombinant; tags: N-terminal GST; dsDNA, one strand shown
# Sequence of ETV1 (P50549 whole entry): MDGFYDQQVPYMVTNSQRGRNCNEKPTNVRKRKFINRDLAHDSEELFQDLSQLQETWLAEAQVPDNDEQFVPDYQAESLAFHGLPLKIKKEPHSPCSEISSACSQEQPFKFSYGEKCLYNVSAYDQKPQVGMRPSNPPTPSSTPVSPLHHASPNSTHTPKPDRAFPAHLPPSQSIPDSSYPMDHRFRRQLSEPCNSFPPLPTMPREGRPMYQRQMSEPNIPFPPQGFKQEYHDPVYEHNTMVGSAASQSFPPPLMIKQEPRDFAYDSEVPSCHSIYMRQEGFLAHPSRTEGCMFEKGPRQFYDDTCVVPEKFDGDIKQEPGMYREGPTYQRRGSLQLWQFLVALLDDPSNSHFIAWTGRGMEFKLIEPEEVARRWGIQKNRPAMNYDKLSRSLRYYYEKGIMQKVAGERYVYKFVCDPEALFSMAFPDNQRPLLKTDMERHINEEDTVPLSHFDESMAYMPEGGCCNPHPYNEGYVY
# In short: as §1
sequence,measurement,setting,value
TCCTTC,binding signal,[1],"2.2 fold enrichment (6-mer frequency, TF over GST control)"
same,binding signal,[2],"2 fold enrichment (6-mer frequency, TF over GST control)"
same,binding signal,[3],"2.01 fold enrichment (6-mer frequency, TF over GST control)"
same,binding signal,[4],"2.44 fold enrichment (6-mer frequency, TF over GST control)"
same,binding signal,[5],"2.05 fold enrichment (6-mer frequency, TF over GST control)"
same,binding signal,[6],"2 fold enrichment (6-mer frequency, TF over GST control)"
same,binding signal,[7],"2.15 fold enrichment (6-mer frequency, TF over GST control)"
same,binding signal,[8],"2.16 fold enrichment (6-mer frequency, TF over GST control)"
same,binding signal,[9],"2.3 fold enrichment (6-mer frequency, TF over GST control)"
same,binding signal,[10],"2.2 fold enrichment (6-mer frequency, TF over GST control)"
same,binding signal,[11],"2.1 fold enrichment (6-mer frequency, TF over GST control)"
same,binding signal,[12],"2.13 fold enrichment (6-mer frequency, TF over GST control)"
same,binding signal,[13],"2.26 fold enrichment (6-mer frequency, TF over GST control)"
same,binding signal,[14],"2.08 fold enrichment (6-mer frequency, TF over GST control)"
same,binding signal,[15],"2.04 fold enrichment (6-mer frequency, TF over GST control)"
same,binding signal,[16],"2.47 fold enrichment (6-mer frequency, TF over GST control)"
same,binding signal,[17],"1.85 fold enrichment (6-mer frequency, TF over GST control)"
same,binding signal,[18],"1.72 fold enrichment (6-mer frequency, TF over GST control)"
same,binding signal,[19],"2.05 fold enrichment (6-mer frequency, TF over GST control)"
